Data published in PubChem BioAssay.

assay: growth effects on S. cerevisiae YJM789 – YJM789 clinical isolate, OD600, 24 h, basal, primary screen (AID 1089); conditions: higher = more signal, called active from +8 up or from −8 down;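 further: growth of clinical yeast isolate S. cerevisiae YJM 789 seeded 1000 cells per well; test concentration not given here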

z-score, inactive:
CC[C@@H]1C=C(C(=O)O)[C@H](c2ccc(C)cc2)N1S(=O)(=O)c1ccc(C)cc1 -1.23, COCC(=C=CC[C@@H](O)c1ccc(OCCO)cc1)C[C@@H](O)c1ccccn1 -0.64, C=CCN1Cc2ccccc2[C@@H]2OC(c3ccc(OCCCO)cc3)=N[C@]2(CCS(=O)(=O)c2ccccc2)C1=O 0.863, COc1cc(OC)c(C(O)C2C=CC3C(=O)NC(=O)C3N2Nc2ccccn2)cc1Br (stereo unspecified) -0.0137, COC(=O)[C@H](Cc1ccccc1)N[C@H](/C=C/C1CC1)[C@@H](O)Cc1ccccc1 -1.56, O=C1C2C=CC(C(O)c3ccc4c(c3)OCO4)N(Nc3ccc([N+](=O)[O-])cc3)C2C(=O)N1c1ccccc1 (stereo unspecified) -0.664, CC(C)CNC(=O)[C@@]1(Cc2ccccc2I)c2ccccc2C(=O)N(Cc2ccccc2C(F)(F)F)[C@H]1c1ccc(CO)cc1 -0.618, COc1cc2c(cc1O)C(c1cccs1)N(Cc1cccc(OC(F)(F)F)c1)CC2 (stereo unspecified) -2.16, C=C(/C(=C/C[C@H](OC(=O)c1ccncc1)c1ccc(OCCO)cc1)c1cc(C(=O)OC)ccc1OC)C(C)C 0.236, CC1CC/C=C\[C@H]2OC34C=CCN(Cc5ccccc5)C(=O)[C@H]3N(C(C)CO)C(=O)[C@@H]4C2C(=O)O1 (stereo partly specified) -0.875, CCOC(=O)C[C@H]1[C@H](OC(=O)c2ccc(-c3ccccc3)cc2)[C@@H](NC(=O)c2ccccc2)c2cc(OCCCO)ccc2N1C(=O)Cc1ccc(OC)cc1 0.883, COc1ccc(NN2C(C(O)c3ccc(N(C)C)cc3)C=CC3C(=O)N(C4CCCCC4)C(=O)C32)cc1 (stereo unspecified) -0.229, NC(=O)[C@@H]1[C@H]2C(=O)O[C@H](c3ccccc3)[C@H](c3ccccc3)N2[C@H](c2ccc(O)cc2)[C@@]12C(=O)Nc1ccc(C#CC3=CCCCC3)cc12 1.98, C=CCC(OC(C)=O)[C@@H]1[C@@H](N(Cc2ccc(-c3cccc(C(F)(F)F)c3)o2)C(=O)c2cccc3ccccc23)c2cc(OCCCO)ccc2N1C(=O)Cc1ccc2ccccc2c1 (stereo partly specified) 0.1, O=C1O[C@@H](c2ccccc2)[C@@H](c2ccccc2)N2[C@@H](c3ccccc3OCCO)[C@]3(C(=O)Nc4ccccc43)[C@@H](C(=O)O)[C@H]12 0.232, O=C1OCCC/C=C\[C@H]2OC34C=CCN(c5ccc6ccccc6c5)C(=O)[C@H]3N(CCCCCO)C(=O)[C@@H]4C12 (stereo partly specified) -1.56, Cc1ccc(S[C@]2(C(=O)NCC(C)C)CC(=O)N(Cc3cc(C(F)(F)F)cc(C(F)(F)F)c3)[C@@H]2c2ccc(CO)cc2)cc1 -0.463, COc1ccc([C@H]2C[C@H]3C(I)=C[C@@H]2C(=O)[C@]32CO2)cc1 -1.61, C=CCNC(=O)[C@@H]1[C@H]2C(=O)O[C@H](c3ccccc3)[C@H](c3ccccc3)N2[C@H](c2ccc(OCCO)cc2)[C@@]12C(=O)N(C(=O)OCCOC)c1ccc(C#CCC(C(=O)OC)C(=O)OC)cc12 1.05, COc1ccc([Si](C)(C)[C@H]2[C@H](CCO)O[C@@]3(C(=O)N(Cc4ccccc4)c4ccc(N5CCCCC5=O)cc43)[C@@H]2C)cc1 0.296, C[N+](C)(C)CCCC[C@@H]1NC(=O)[C@@H]2C[C@H](C(=O)NCCCCCN)[C@H](c3ccc(O)cc3)N2C1=O -4.09, O=C1C2C=CC(C(O)c3ccc(-c4ccccc4)s3)N(Nc3ccccc3)C2C(=O)N1c1ccccc1 (stereo unspecified) -0.307, COc1ccc(C(=O)Nc2cccc(CN3C(=O)[C@]4(O[C@H](CCn5cc(CCO)nn5)[C@@H]([Si](C)(C)c5ccc(OC)cc5)[C@@H]4C)c4ccccc43)c2)cc1 0.901, COC(=O)[C@@]1(Cc2ccccc2)[C@H]2c3cc(C(=O)N4CCCC4)n(Cc4ccc(O)c(OC)c4)c3C[C@H]2CN1C(=O)c1ccccc1 1.21, O=C(NCCN1CCOCC1)[C@@H]1c2ccccc2C(=O)N(Cc2cc(C(F)(F)F)cc(C(F)(F)F)c2)[C@H]1c1ccc(CO)cc1 0.764, O=C1C2C=CC(C(O)c3cc(C(F)(F)F)cc(C(F)(F)F)c3)N(Nc3ccccc3)C2C(=O)N1c1ccccc1 (stereo unspecified) 1, O=C1OCC=C[C@H]2OC34C=CCN(CCN5CCOCC5)C(=O)[C@H]3N(CCO)C(=O)[C@@H]4[C@@H]12 (stereo partly specified) -0.674, CCCCCCc1nc(-c2ccc(-c3ccc(Cl)c(Cl)c3)o2)cc2c1[Si](C(C)C)(C(C)C)O[C@H]2c1ccccc1 -0.124, O=C1C2C=CC(C(O)c3c(F)cccc3Cl)N(Nc3ccccc3F)C2C(=O)N1c1ccccc1 (stereo unspecified) 0.232, COc1ccc(C(O)C2C=CC3C(=O)N(C)C(=O)C3N2NC(=O)OC(C)(C)C)c2ccccc12 (stereo unspecified) -0.842, OCC1C=C(/C=C/c2ccccc2)CN1Cc1ccccc1Br (stereo unspecified) -0.486, CN1C(=O)C2C=CC(C(O)c3ccc(F)cc3)N(N(c3ccccc3)c3ccccc3)C2C1=O (stereo unspecified) 0.0729, CC(=CC1CCCCC1)[C@@H](NC(=O)c1cccnc1)c1ccc(-c2ccccc2)cc1 1.36, CCN(CC)c1ccc(N2CC=CC34O[C@@H]5C=CCOC(=O)[C@@H]5[C@H]3C(=O)N(CCCCCCO)[C@@H]4C2=O)cc1 (stereo partly specified) -0.259, C=C(CCCC)/C(=C/C[C@H](OC(=O)c1ccncc1)c1ccc(OCCO)cc1)c1cc(C(=O)OC)ccc1OC 0.992, COCCOC(=O)N1C(=O)[C@@]2(c3cc(C#CC4(O)CCCCCC4)ccc31)[C@H](c1ccccc1OCCO)N1[C@H](c3ccccc3)[C@H](c3ccccc3)OC(=O)[C@H]1[C@@H]2C(=O)N1CCc2cc(OC)c(OC)cc2C1 2.46
